Activity calls are given as the source filed them.

Tested on in one experiment: not listed separately
Description: blood-stage malaria parasite viability loss – strain 3D7, DAPI fluorescence, 100 nL, primary screen (AID 1184).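 Note: parasites grown inside human red blood cells in medium with human serum.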 To be noted: P. falciparum 3D7 growth, 3 d, higher = more signal.
Molecule `[N-]=[N+]=NCc1ccccc1[C@@H]1OC(c2ccc(OCCCO)cc2)=N[C@]1(Cc1ccccc1)C(=O)N1CCOCC1` displayed a z-score of -2.33.

`COCCOC(=O)N1C(=O)[C@@]2(c3cc(C#CC4(O)CCCCCC4)ccc31)[C@H](c1ccc(OCCO)cc1)N1[C@H](c3ccccc3)[C@H](c3ccccc3)OC(=O)[C@H]1[C@@H]2C(=O)NC[C@H](O)c1ccccc1` registered a z-score of -2.27.

As to `CCCNC(=O)[C@@H]1c2ccccc2C(=O)N(c2ccc(C)cn2)[C@H]1c1ccc(CO)cc1`, the z-score stood at 0.167.

On to `COC(=O)c1c(CC[C@@H](CO)NC(=O)N[C@H](Cc2ccccc2)Cn2cc(-c3ccccc3N)nn2)oc(C(C)=O)c1C(=O)OC`, for which the z-score was -1.29.

For another experiment, the target named is Homeobox protein Hox-A13 (Mus musculus) (UniProt Q62424). Description: disruptors of Hoxa13 oligonucleotide interaction – biochemical, fluorescence polarization, labeled oligonucleotide, primary screen (AID 1185). To be noted: Hoxa13:DNA binding, 15 min, higher = more signal, called active from +8 up or from −8 down. (In general: In fluorescence polarisation assays a small probe gives low polarisation when free and higher when bound to something large.)
Sequence of Homeobox protein Hox-A13 (Mus musculus) (Q62424 whole entry, looked up): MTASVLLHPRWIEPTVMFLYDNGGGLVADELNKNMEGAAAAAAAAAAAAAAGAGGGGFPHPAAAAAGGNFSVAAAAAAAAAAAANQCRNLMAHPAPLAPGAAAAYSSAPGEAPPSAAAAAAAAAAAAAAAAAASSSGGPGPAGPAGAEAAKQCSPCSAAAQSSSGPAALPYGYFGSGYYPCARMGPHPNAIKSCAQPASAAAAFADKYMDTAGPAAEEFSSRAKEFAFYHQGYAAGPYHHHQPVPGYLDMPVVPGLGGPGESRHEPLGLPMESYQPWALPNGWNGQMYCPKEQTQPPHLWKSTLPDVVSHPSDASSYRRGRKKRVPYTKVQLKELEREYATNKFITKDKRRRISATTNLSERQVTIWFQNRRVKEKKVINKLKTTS
For `Cc1ccc(S[C@]2(C(=O)NCC(F)(F)F)CC(=O)N(Cc3ccccc3Cl)[C@@H]2c2ccc(CO)cc2I)cc1`, the z-score is -2.61 (inactive).

In the case of `Cc1ccc(S[C@]2(C(=O)O)CC(=O)N(Cc3ccccc3)[C@@H]2c2ccc(CO)cc2I)cc1`, the z-score was -2.92 (inactive).

Take `COC(=O)C1(C)C=C2C(=C(c3ccccc3)C(=O)C2C)CN1` (stereo not given): the z-score is -7.29 (inactive).

Regarding `CC(C)[Si]1(C(C)C)O[C@@H](c2ccccc2)c2cc(C3CC3)nc(-c3ccccc3)c21`, the z-score is -1.21 (inactive).

As for `CN1C(=O)C2C=CC(C(O)C(c3ccccc3)c3ccccc3)N(NC(=O)OC(C)(C)C)C2C1=O` (stereo not given), the z-score was -4.08 (inactive).

Turning to `COC(=O)[C@@H]1N=C(c2ccc(OCCCO)cc2)O[C@@H]1c1ccccc1N=[N+]=[N-]`, the z-score was -3.65 (inactive).

For the molecule `C=C(/C(=C/C[C@H](OC(C)=O)c1ccc(OCCO)cc1)c1cnc2ccccc2c1)C(C)C`, the z-score is -4.31 (inactive).

As to `COCCCNC(=O)[C@@]1(CCS(=O)(=O)c2ccccc2)N=C(c2ccc(OCCCO)cc2)O[C@H]1c1ccccc1`, the z-score is -6.18 (inactive).

As to `CC(C)NC(=O)[C@@]1(c2ccc([N+](=O)[O-])cc2)CC(=O)N(CC23CC4CC(CC(C4)C2)C3)[C@@H]1c1ccc(CO)cc1I`, the z-score is -3.26 (inactive).

As to `CCCCCN1CC=CC23O[C@@H]4C=CCOC(=O)[C@@H]4[C@H]2C(=O)N(C(CO)C(C)C)[C@@H]3C1=O` (stereo not given in full), the z-score was -4.81 (inactive).

`COc1ccc([Si](C)(C)[C@@H]2[C@@H](CCO)O[C@]3(C(=O)N(Cc4ccc(NC(C)=O)cc4)c4ccccc43)[C@H]2C)cc1`: the z-score was -5.34 (inactive).

As for `O[C@@H](Cc1ccccc1)[C@H]1C2C=CCCC(c3ccccc3)=C2CN1Cc1cccc(Cl)c1` (stereo not given in full), the z-score was -5.87 (inactive).

As for `CN1C(=O)[C@@]2(CCC(=O)OC(C)(C)C)N=C(c3ccc(OCCCO)cc3)O[C@H]2c2ccccc21`, the z-score was -4.88 (inactive).

For the molecule `O=C1NC(=O)C2C1C=CC(C(O)Cc1ccccc1)N2Nc1ccccn1` (stereo not given), the z-score was -3.75 (inactive).

Turning to `CO[C@H]1O[C@H](CO)[C@@H](OC(=O)Nc2ccc3c(c2)OCO3)[C@H](OC(=O)Nc2ccccc2-c2ccccc2)[C@@H]1OC(=O)Nc1ccccc1-c1ccccc1`, the z-score is -2.64 (inactive).

As to `CC(C)c1ccc(NN2C(C(O)c3ccc4c(c3)OCO4)C=CC3C(=O)N(c4ccccc4)C(=O)C32)cc1` (stereo not given), the z-score is -1.45 (inactive).

On to `COC(=O)[C@H]1COC(c2ccc(OCCCO)cc2)=N1`, for which the z-score is -3.56 (inactive).

As to `C[N+](C)(C)CCCCCCNC(=O)[C@@H]1C[C@@H]2C(=O)N3CCC[C@H]3C(=O)N2[C@@H]1c1cccc(OCCO)c1`, the z-score was -4.95 (inactive).

On to `CS(=O)(=O)CCOC(=O)C1=CC(CCCO)=CC(c2cccs2)N(Cc2cccc(OC(F)(F)F)c2)C=C1C(=O)OCCS(C)(=O)=O` (stereo not given), for which the z-score was -4.22 (inactive).

Regarding `C=CCN1C(=O)[C@]2(O[C@H](CCn3cc(CCO)nn3)[C@@H]([Si](C)(C)c3ccc(OC)cc3)[C@@H]2C)c2cc(N3CCOC3=O)ccc21`, the z-score was -5.66 (inactive).

For `CC(C)NC(=O)[C@@]1(C)c2ccccc2C(=O)N(Cc2cc(F)cc(C(F)(F)F)c2)[C@H]1c1ccc(CO)cc1`, the z-score is -3.73 (inactive).

Take `CO[C@H]1O[C@H](CO)[C@@H](OC(=O)Nc2ccc(C#N)cc2)[C@H](OC(=O)c2cc3ccccc3[nH]2)[C@H]1OC(=O)c1cc2ccccc2[nH]1`: the z-score is -2.26 (inactive).

For `COc1ccc([Si](C)(C)[C@@H]2[C@@H](CC(=O)N3CCC[C@H]3CO)O[C@]3(C(=O)N(Cc4cccc(N5CCC5=O)c4)c4ccccc43)[C@H]2C)cc1`, the z-score was -2.64 (inactive).

For `CCCNC(=O)[C@@H]1c2ccccc2C(=O)N(Cc2ccccc2Cl)[C@H]1c1ccc(CO)cc1`, the z-score was -2.59 (inactive).

For `C=C(/C(=C/C[C@@H](OC(=O)c1ccncc1)c1ccc(OCCO)cc1)c1cnc2ccccc2c1)C(C)C`, the z-score was -5.46 (inactive).

`O=C1C[C@]2(c3ccc([N+](=O)[O-])cc3)C(=O)N(CCN3CCOCC3)c3cc(CO)ccc3[C@H]2N1CC12CC3CC(CC(C3)C1)C2`: the z-score is -2.32 (inactive).

Turning to `CN(C)CCCNC(=O)[C@@H]1c2ccccc2C(=O)N(Cc2cc(F)cc(C(F)(F)F)c2)[C@H]1c1ccc(CO)cc1`, the z-score was -3.29 (inactive).

Take `CN(C)CCCNC(=O)[C@@H]1c2ccccc2C(=O)N(Cc2ccccc2)[C@H]1c1ccc(CO)cc1`: the z-score was 0.86 (inactive).

On to `CN1C(=O)C2C=CC(C(O)c3ccc(Br)cc3)N(N(c3ccccc3)c3ccccc3)C2C1=O` (stereo not given), for which the z-score was -0.704 (inactive).

On to `COc1ccc(CCNC(=O)[C@@H]2c3ccccc3C(=O)N(c3ccc(C)cn3)[C@H]2c2ccc(CO)cc2)cc1`, for which the z-score is -1.78 (inactive).

In the case of `CCOC(=O)C1=CCC(c2cc3ccccc3[nH]2)NC1` (stereo not given), the z-score is -1.51 (inactive).

On to `CC(C)N1CC=CC23O[C@@H]4C=CCCOC(=O)C4[C@H]2C(=O)N(CCCCCCO)[C@@H]3C1=O` (stereo not given in full), for which the z-score was -2.29 (inactive).

With `[N-]=[N+]=NCc1ccccc1[C@@H]1OC(c2ccc(OCCCO)cc2)=N[C@]1(Cc1ccccc1)C(=O)N1CCOCC1`, the z-score was -4.99 (inactive).

Turning to `COCCOC(=O)N1C(=O)[C@@]2(c3cc(C#CC4(O)CCCCCC4)ccc31)[C@H](c1ccc(OCCO)cc1)N1[C@H](c3ccccc3)[C@H](c3ccccc3)OC(=O)[C@H]1[C@@H]2C(=O)NC[C@H](O)c1ccccc1`, the z-score is 2.7 (inactive).

For the molecule `CCCNC(=O)[C@@H]1c2ccccc2C(=O)N(c2ccc(C)cn2)[C@H]1c1ccc(CO)cc1`, the z-score was -2.4 (inactive).

For `COC(=O)c1c(CC[C@@H](CO)NC(=O)N[C@H](Cc2ccccc2)Cn2cc(-c3ccccc3N)nn2)oc(C(C)=O)c1C(=O)OC`, the z-score was -5.26 (inactive).

The values above are taken from PubChem BioAssay.
